Data taken from PubChem BioAssay AID504333 (National Center for Advancing Translational Sciences (NCATS), 2011).
Screen size: about 360,000 compounds; about 16,000 (4.4%) were called active. About 9% were inconclusive and are not listed. Calls come from the whole dose curve; as a rule, active = well fitted inhibition curve with a large enough effect; inconclusive = small, poorly fitted or top-dose-only effect; inactive = no such curve, though single readings can be large or run the other way. Many of the other results were omitted from the sample, so actives are more common in it than they were.

biological target: Bromodomain adjacent to zinc finger domain protein 2B (Homo sapiens) (UniProt Q9UIF8); test: qHTS Assay for Inhibitors of BAZ2B; details: AlphaScreen BAZ2B-H3K14Ac peptide displacement; series mostly up to 114 µM; activity change, negative = inhibition: at the top concentration; note: nearly all actives have a fitted effect of over 60% in size
Sequence (Q9UIF8 whole entry, looked up, the tested form may be a part): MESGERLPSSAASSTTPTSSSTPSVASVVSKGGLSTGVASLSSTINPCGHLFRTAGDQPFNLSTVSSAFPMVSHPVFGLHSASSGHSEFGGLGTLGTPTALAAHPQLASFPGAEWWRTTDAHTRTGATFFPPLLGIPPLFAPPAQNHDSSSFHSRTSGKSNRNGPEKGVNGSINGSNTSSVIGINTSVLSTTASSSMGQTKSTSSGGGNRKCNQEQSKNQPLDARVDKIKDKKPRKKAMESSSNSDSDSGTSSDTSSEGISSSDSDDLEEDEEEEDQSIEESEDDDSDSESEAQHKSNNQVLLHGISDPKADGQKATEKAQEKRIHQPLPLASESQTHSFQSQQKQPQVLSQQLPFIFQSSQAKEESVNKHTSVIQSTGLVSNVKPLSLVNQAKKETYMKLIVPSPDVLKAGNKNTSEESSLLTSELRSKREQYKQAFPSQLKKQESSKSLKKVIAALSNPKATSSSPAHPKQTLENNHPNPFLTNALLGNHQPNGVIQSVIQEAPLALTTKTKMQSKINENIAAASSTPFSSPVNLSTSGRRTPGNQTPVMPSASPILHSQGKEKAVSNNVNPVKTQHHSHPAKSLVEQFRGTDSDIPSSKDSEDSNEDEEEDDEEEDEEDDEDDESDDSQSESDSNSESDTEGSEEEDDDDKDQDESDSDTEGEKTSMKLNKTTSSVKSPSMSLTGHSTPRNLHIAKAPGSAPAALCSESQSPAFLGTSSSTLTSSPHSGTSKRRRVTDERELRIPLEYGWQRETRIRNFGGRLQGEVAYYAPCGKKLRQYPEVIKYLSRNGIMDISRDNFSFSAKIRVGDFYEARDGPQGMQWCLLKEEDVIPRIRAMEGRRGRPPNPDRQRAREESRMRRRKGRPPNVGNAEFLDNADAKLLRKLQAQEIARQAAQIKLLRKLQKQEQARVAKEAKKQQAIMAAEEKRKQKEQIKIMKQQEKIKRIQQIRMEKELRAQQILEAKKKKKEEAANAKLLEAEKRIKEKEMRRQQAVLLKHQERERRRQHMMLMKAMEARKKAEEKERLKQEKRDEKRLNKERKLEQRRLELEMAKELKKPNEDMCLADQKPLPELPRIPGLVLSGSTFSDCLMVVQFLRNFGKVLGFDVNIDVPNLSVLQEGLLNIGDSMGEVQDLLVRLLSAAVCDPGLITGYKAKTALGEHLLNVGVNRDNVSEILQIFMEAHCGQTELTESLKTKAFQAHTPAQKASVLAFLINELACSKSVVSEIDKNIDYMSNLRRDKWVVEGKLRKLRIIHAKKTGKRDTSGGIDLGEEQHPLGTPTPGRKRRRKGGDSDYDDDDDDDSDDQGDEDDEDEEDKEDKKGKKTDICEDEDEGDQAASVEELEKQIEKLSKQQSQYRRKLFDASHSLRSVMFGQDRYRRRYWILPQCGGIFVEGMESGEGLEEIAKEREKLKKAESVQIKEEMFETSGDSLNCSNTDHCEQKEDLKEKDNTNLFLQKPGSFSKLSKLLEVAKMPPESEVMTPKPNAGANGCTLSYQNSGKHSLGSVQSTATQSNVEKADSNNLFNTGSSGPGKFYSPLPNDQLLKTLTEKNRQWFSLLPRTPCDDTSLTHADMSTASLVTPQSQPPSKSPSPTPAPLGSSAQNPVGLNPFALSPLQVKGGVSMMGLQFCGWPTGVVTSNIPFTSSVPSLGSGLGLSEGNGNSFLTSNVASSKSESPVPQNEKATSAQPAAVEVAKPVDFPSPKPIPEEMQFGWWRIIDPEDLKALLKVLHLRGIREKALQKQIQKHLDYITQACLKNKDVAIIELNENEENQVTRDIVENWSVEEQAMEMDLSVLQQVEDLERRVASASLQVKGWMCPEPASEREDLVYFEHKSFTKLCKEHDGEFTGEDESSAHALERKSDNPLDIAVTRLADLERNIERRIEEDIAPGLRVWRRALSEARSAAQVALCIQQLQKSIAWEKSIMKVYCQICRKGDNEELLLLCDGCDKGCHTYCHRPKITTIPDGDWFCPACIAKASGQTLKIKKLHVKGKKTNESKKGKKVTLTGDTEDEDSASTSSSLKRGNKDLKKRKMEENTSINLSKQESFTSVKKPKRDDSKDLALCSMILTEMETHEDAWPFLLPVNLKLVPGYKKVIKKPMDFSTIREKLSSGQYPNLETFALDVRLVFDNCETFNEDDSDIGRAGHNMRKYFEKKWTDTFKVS
How it was run: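 In this displacement format the biotinylated H3(5-23) peptide acetylated at Lys14 serves as ligand at 50 nM, with BAZ2B at 50 nM in PBS pH 7.4 containing 0.01% Tween-20. Donor and acceptor beads are 10 ug/mL final.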
% is set by controls: 0 for no effect and ±100 for the full control effect; potency is the fitted concentration of half-maximal effect.

Row | Structure (SMILES) | activity change, negative = inhibition | Potency
1 | COC(=O)c1ccccc1NC(=O)c1cnn(-c2ccc(F)cc2)c1-n1cccc1 | -14.4% (inactive) | 
2 | Cc1ccc(CN2CCC(CNC(=O)c3cnn(-c4ccccc4Cl)c3C3CCN(C(=O)OC(C)(C)C)CC3)CC2)cc1 | -4.83% [at 57.1 µM] (inactive) | 
3 | CCCNC(=O)C1CCC(Cn2c(=O)c3sccc3n(Cc3ccccc3F)c2=O)CC1 (centres undefined) | -3.32% (inactive) | 
4 | O=C(O)CCC(=O)N(Cc1ccccc1)Cc1ccccc1 | 1.67% (inactive) | 
5 | CC(=O)Nc1ccc(NC(=O)c2cc3sccc3n2Cc2ccc(F)cc2)cc1 | -11.3% (inactive) | 
6 | COc1ccc(/C=C2\SC(=O)N(CCC(=O)NC3CCS(=O)(=O)C3)C2=O)cc1 (centres undefined) | -17.6% (inactive) | 
7 | Cc1cc(Nc2ccc(C(=O)N3CCCCC3)cc2)c2cccc(C)c2n1 | 0.772% (inactive) | 
8 | CCOc1cc(/C=N/NC(=O)c2cc(-c3ccccc3)nc3ccccc23)ccc1O | -0.596% (inactive) | 
9 | COc1ccc(Cl)cc1NC(=O)c1sc2nc3c(cc2c1N)CN(C)CC3 | -14.9% (inactive) | 
10 | CCOC(=O)C1CCN(c2nc3c(S(=O)(=O)c4ccc(CC)cc4)nnn3c3ccc(Cl)cc23)CC1 | 5.67% (inactive) | 
11 | COc1cc(C(=O)NCCc2csc3nc(-c4ccccc4C)nn23)cc(OC)c1OC | 5.94% (inactive) | 
12 | COc1cccc(-n2cc(C(=O)NCc3cccc(Cl)c3)c3ccccc3c2=O)c1 | -37.4% (inactive) | 
13 | Cc1ccc(C(=O)Nc2ccccc2F)cc1S(=O)(=O)N1CCOCC1 | 0.786% (inactive) | 
14 | CCOC(=O)c1ccccc1NC(=O)CSc1nc2ccccc2c(=O)[nH]1 | -4.86% (inactive) | 
15 | O=C(CN1C(=O)COc2ccccc21)NCCN1CCc2ccccc2C1 | -19.6% (inactive) | 
16 | Nc1cc(N)nc(SCc2ccc(Cl)cc2)n1 | -2.43% (inactive) | 
17 | COC(=O)c1ccc(COc2ccc(/C=C/C(=O)c3ccc(OC)c(CSCC(=O)O)c3)cc2OC)cc1 |  | 39.8 µM (active)
18 | CCCCN(C)c1nnc(NC(=O)Nc2ccc(Br)c(C)c2)s1 | 1.07% (inactive) | 
19 | Cc1sc2ncn(CC(=O)N3CCN(c4ccc(F)cc4)CC3)c(=O)c2c1S(=O)(=O)N1CCN(c2ncccn2)CC1 | -11.3% (inactive) | 
20 | CCc1nnc(NS(=O)(=O)c2ccc(NC(=S)NC(=O)/C=C/c3cccs3)cc2)s1 |  | 50.1 µM (active)
21 | O=C(COc1ccc(/C=N/NC(=O)c2ccc(O)cc2)cc1)Nc1ccc([N+](=O)[O-])cc1 | -26.7% (inactive) | 
22 | COc1ccc(CNC(=O)Cn2nnc(-c3ccccc3F)n2)cc1 | -23.3% (inactive) | 
23 | Cc1nn(CC(=O)NCCc2ccccc2)c(=O)c2c1sc1ccccc12 | -18.3% (inactive) | 
24 | COC(=O)COc1ccc2c(c1C)O/C(=C\c1ccco1)C2=O |  | 50.1 µM (active)
25 | O=C(c1ccncc1)N1CCN(c2ccc3ccccc3n2)CC1 | -12.4% (inactive) | 

Row | Structure (SMILES) | activity change, negative = inhibition | Potency
26 | CN(C)c1nc(-c2cccnc2)nc(-c2ccc(Cl)cc2)c1C#N | -4.97% (inactive) | 
27 | CC(O)CN(Cc1ccc(Cl)cc1)CC(C)O (centres undefined) |  | 56.2 µM (active)
28 | O=C1/C(=C/c2cccs2)SC(=S)N1C1CCS(=O)(=O)C1 (centres undefined) |  | 22.4 µM (active)
29 | COc1ccc(OC)c(NC(=O)C2CCCN(S(=O)(=O)c3ccc4c(c3)CCCC(=O)N4)C2)c1 (centres undefined) | -0.384% [at 57.1 µM] (inactive) | 
30 | COc1ccc(NC(=O)CCNS(=O)(=O)c2ccc3c(c2)CCCC(=O)N3)cc1Cl | -0.24% [at 57.1 µM] (inactive) | 
31 | O=C(/C=C/c1ccco1)NC(=S)Nc1ccccc1Br | -36.4% (inactive) | 
32 | CSc1ccc(/C=N/N2CCN(Cc3ccccc3Cl)CC2)cc1 |  | 25.1 µM (active)
33 | CC(=O)c1cc(-c2ccccc2)[nH]c1N1CCCC1 | -1.94% (inactive) | 
34 | O=C(COc1ccc(Cl)cc1Cl)N/N=C/c1ccccn1 | 16.5% (inactive) | 
35 | COc1ccc(S(=O)(=O)Nc2cc3c(C(=O)OC(C)C)c(C)oc3c3ccccc23)cc1 | -13.1% (inactive) | 
36 | COc1cccc(Cn2c(CNS(=O)(=O)c3ccc(Cl)s3)nc3cccnc32)c1 | -1.14% (inactive) | 
37 | C=CCN(C(=O)c1cc(C)cc(C)c1)C1(C(=O)Nc2ccccc2)CCN(C(C)C)CC1 | -20.7% (inactive) | 
38 | Cc1ccccc1C(=O)NCc1nc(-c2ccc(Cl)cc2)no1 | 2.6% (inactive) | 
39 | Clc1cccc(Cl)c1OCCOCCNCc1ccccc1 |  | 56.2 µM (active)
40 | COc1ccc(CCNC(=O)c2cc(=O)c3c(C)cc(C)cc3o2)cc1OC | -3.78% (inactive) | 
41 | COc1ccc(CNC(=O)c2cc3c(s2)-c2ccccc2OC3)cc1 | 1.59% (inactive) | 
42 | CCCn1c(NCc2ccccc2F)nc2ccccc21 | -5.42% (inactive) | 
43 | O=[N+]([O-])c1cc(Cl)cc(/C=N/NC(=S)Nc2cc(S(=O)(=O)N3CCOCC3)ccc2Cl)c1O |  | 1.78 µM (active)
44 | Cc1ccc(NC(=O)Nc2ccccc2)c(Br)c1 | -9.4% (inactive) | 
45 | COc1cc(-n2c(C)nc3cc(C(=O)NCc4ccco4)ccc32)cc(OC)c1OC |  | 56.2 µM (active)
46 | COc1ccc(/C=C2/C(=O)OCc3cc(OC)c(OC)cc32)c(OC)c1 | -4.92% (inactive) | 
47 | N#Cc1ccc(CSc2nnc(-c3ccccn3)n2-c2ccc(Cl)cc2)cc1 |  | 50.1 µM (active)
48 | CCC(=O)N1CCc2cc(Br)cc(S(=O)(=O)CCC(=O)N3CCN(c4ccc(F)cc4)CC3)c21 | 3.17% (inactive) | 
49 | CN(CCOc1ccccc1)C(=O)c1cc(-c2ccco2)nc2ccccc12 |  | 44.7 µM (active)
50 | O=C(C1CCCN(S(=O)(=O)c2cccc3nonc23)C1)N1CCN(c2ccccc2F)CC1 (centres undefined) | -31.9% (inactive) | 

Row | Structure (SMILES) | activity change, negative = inhibition | Potency
51 | Cc1cc(OCCCN2CCN(Cc3ccccc3)CC2)ccc1[N+](=O)[O-] |  | 17.8 µM (active)
52 | O=C(Nc1ccc(F)cc1F)c1cnn(-c2ccc(F)cc2)c1-n1cccc1 | 1.35% (inactive) | 
53 | O=[N+]([O-])c1ccc(F)cc1Oc1nc(-c2cccnc2)nc2ccccc12 | -16.4% (inactive) | 
54 | S=c1[nH]nc(-c2ccco2)n1/N=C/c1ccc(Br)s1 |  | 70.8 µM (active)
55 | Cc1cc(/C=C2\SC(=O)N(C)C2=O)c(C)n1-c1cccc(C(=O)O)c1 |  | 79.4 µM (active)
56 | CC(C)(C)C1C/C(=C/c2ccco2)C(=O)/C(=C/c2ccco2)C1 (centres undefined) |  | 25.1 µM (active)
57 | COc1ccc2sc(-c3ccc(N(C)C)cc3)c(C#CCO)c2c1 |  | 89.1 µM (active)
58 | Cc1ccc(NC(=O)CSc2cccc3cccnc23)c(C)c1 | -21.6% (inactive) | 
59 | O=C(CC(NCc1cccnc1)C(=O)O)Nc1ccc(O)cc1 (centres undefined) | -2.04% (inactive) | 
60 | N#C/C(=C\c1ccc(O)c(O)c1)C(=O)NCc1ccccc1 |  | 12.6 µM (active)
61 | CC(=O)N1c2ccc(S(=O)(=O)N3CCCCCC3)cc2CC1C(=O)NCc1ccccc1C (centres undefined) | -10.3% (inactive) | 
62 | COc1ccccc1C(=O)OCc1cc(=O)n2nc(-c3cccs3)sc2n1 | -31.5% (inactive) | 
63 | CCn1c(SCC(=O)c2ccc3ccccc3c2)nnc1-c1cccs1 | -3.48% (inactive) | 
64 | CCOC(=O)c1ccc(NC(=O)C2CC(=O)N(c3ccc(C(C)C)cc3)C2)cc1 (centres undefined) | -1.68% (inactive) | 
65 | Cc1ccc2nc(N(CCN(C)C)C(=O)C3=COCCO3)sc2c1 | -2.02% (inactive) | 
66 | CCOC(=O)c1c(C)[nH]c(C)c1S(=O)(=O)N(C)CC(=O)N1CCN(c2ccccc2)CC1 | -19.6% (inactive) | 
67 | Cn1c(=O)sc2cc(NS(=O)(=O)c3ccc(C(C)(C)C)cc3)ccc21 | -24% (inactive) | 
68 | O=c1c2ccccc2ncn1/N=C/c1ccccc1 | 0.598% (inactive) | 
69 | COc1ccc(CCNc2ncnc3c2cnn3-c2ccc(C)cc2)cc1 | 0.308% (inactive) | 
70 | CCc1ccc(N(CC)C(=O)CCn2cnc3onc(-c4ccc(F)cc4)c3c2=O)cc1 | -5.56% [at 57.1 µM] (inactive) | 
71 | Cc1ccc(N/C=C/C(=O)c2ccccc2)cc1C | -4.96% (inactive) | 
72 | Cc1noc(C)c1/C=N/Nc1ccc2ccccc2n1 |  | inactive
73 | COc1ccccc1CN1CCN(Cc2cc(OC)c(OC)cc2OC)CC1 |  | 50.1 µM (active)
74 | Cc1cc(/C=C2/NC(=O)NC2=O)c(C)n1-c1cccnc1 | -9.46% (inactive) | 
75 | Cc1cccc(CNC(=O)c2cnc3sc(N4CCCCC4)nn3c2=O)c1 | 11.1% (inactive) | 

Row | Structure (SMILES) | activity change, negative = inhibition | Potency
76 | COc1ccc(Br)cc1CNC(=O)c1cc(=O)[nH]c2ccc(S(=O)(=O)N3CCCC3)cc12 | 0.679% (inactive) | 
77 | Cc1cc(F)ccc1NS(=O)(=O)c1ccc(-n2cccn2)cc1 | -2.31% (inactive) | 
78 | O=C(Nc1ccccc1Cl)N1CCC(CN2CCCC2)CC1 | 2.8% (inactive) | 
79 | COc1cc(N2CCCC2)c(OC)cc1/C=C(/C#N)c1cccc(Br)c1 |  | 10 µM (active)
80 | O=C(NCC(c1cccnc1)N1CCc2ccccc21)c1cccc(C(F)(F)F)c1 (centres undefined) | -2.57% (inactive) | 
81 | COc1ccccc1N1CCN(CC(=O)NC(=O)NCc2ccco2)CC1 | -3.12% (inactive) | 
82 | COc1cccc(C2/C(=C(/O)c3ccc(F)cc3)C(=O)C(=O)N2CCN(C)C)c1 (centres undefined) | 16.7% (inactive) | 
83 | COc1ccc(C(=O)N(Cc2ccc(N(C)C)cc2)C2CCS(=O)(=O)C2)cc1 (centres undefined) | -30.6% (inactive) | 
84 | O=C1c2ccccc2C(=O)C1c1ccccc1F | -9.2% (inactive) | 
85 | Cc1ccccc1Cn1nc(C)c(NC(=O)c2cc(-c3ccc(F)cc3)on2)c1C | 2.54% (inactive) | 
86 | COC(=O)C1=C(C)N(C)C(=S)NC1c1ccccc1 (centres undefined) | 6.05% (inactive) | 
87 | CC(C)Oc1ccc(NC(=O)c2cc3ccccc3o2)cc1 | -17.6% (inactive) | 
88 | COc1cccc(CNC(=O)c2ccc3c(Cl)c4c(nc3c2)CCCC4)c1 | -9.46% (inactive) | 
89 | O=C(c1cncc(Br)c1)N1CCN(c2ccc([N+](=O)[O-])cc2)CC1 | 3.58% (inactive) | 
90 | O=C(CCc1ccccc1)NCCc1cccs1 | 13.8% (inactive) | 
91 | Cc1ccccc1C(=O)N1CCN(c2ccc(NC(=O)c3cccs3)cc2)CC1 | -32.9% (inactive) | 
92 | COc1ccc(-c2onc(C)c2C)cc1S(=O)(=O)NCc1cccs1 | -0.451% (inactive) | 
93 | Cc1cccc(N2CCN(C(=O)c3cnc(N4CCCC4)nc3C)CC2)c1C | -13.1% (inactive) | 
94 | CCc1cccc(NC(=O)CSc2nccn2C)c1 | -37.7% (inactive) | 
95 | COc1cc(/C=C2/SC(=S)N(Cc3ccccc3)C2=O)cc(OC)c1O |  | 12.6 µM (active)
96 | O=C(NCCS(=O)(=O)N1CCN(c2ccc(F)cc2)CC1)c1ccccc1Br | -5.66% (inactive) | 
97 | COC(=O)CCCC1=CC2=CC(=O)C(C)(OC(=O)c3cccs3)C(=O)C2=CN1CC(C)C (centres undefined) | -15.3% (inactive) | 
98 | COc1cccc(OC)c1C(=O)N1CCN(Cc2cccnc2)CC1 |  | 50.1 µM (active)
99 | COc1ccc(-c2nnc(SCC(=O)c3ccco3)n2-c2ccccc2)cc1 | 8.78% (inactive) | 
